According to the supplement of paper PMC3334620:
Whole data set: some 33,000 sequences, median “E-score (-0.5 to 0.5)” near -0.021, cut for the highest 2% near 0.32. The sample as a whole holds a higher share of the highest values than the screen did.

These sequences were tested against T1, Zap1 (UniProt P47043) (assay: PBM E-score (8-mer binding enrichment) (E-score (-0.5 to 0.5)); higher = stronger / more preferred TF binding). Details: protein concentration: 200 nM; construct: GST-full length.
T1 sequence: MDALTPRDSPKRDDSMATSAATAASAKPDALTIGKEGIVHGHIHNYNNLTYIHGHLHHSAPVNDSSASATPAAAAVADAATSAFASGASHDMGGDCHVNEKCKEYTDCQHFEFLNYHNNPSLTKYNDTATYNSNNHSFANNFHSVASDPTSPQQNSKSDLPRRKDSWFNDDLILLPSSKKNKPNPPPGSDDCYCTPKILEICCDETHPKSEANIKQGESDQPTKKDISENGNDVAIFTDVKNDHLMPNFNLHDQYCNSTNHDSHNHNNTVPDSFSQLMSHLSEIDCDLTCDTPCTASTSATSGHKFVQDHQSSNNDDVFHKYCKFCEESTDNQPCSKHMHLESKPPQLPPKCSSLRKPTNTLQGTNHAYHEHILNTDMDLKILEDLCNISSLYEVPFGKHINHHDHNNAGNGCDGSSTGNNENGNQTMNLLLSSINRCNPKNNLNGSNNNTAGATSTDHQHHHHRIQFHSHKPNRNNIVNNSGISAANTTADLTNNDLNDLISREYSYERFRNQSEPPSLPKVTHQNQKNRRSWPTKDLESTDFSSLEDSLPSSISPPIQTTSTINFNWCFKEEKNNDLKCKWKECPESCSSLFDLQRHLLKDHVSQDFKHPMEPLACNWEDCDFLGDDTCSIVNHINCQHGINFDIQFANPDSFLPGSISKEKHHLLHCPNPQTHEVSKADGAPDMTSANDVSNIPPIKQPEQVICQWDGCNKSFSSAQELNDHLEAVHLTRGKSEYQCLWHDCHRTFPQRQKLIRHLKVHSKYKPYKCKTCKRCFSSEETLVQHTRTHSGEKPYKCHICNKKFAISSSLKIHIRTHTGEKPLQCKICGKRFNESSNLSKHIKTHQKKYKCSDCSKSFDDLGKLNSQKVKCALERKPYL
Procedure: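 Universal 'all 10-mer' protein binding microarrays (Agilent AMADID 015681) probed with GST-tagged S. cerevisiae TFs (full-length or DBD) made by in vitro transcription/translation (PURExpress), about 100-200 nM. Bound TF was detected with fluorescent anti-GST. Each ungapped 8-mer (which stands for itself and its reverse complement) is scored by the PBM enrichment score (E-score), a modified Wilcoxon-Mann-Whitney statistic from -0.5 to +0.5, computed with the Universal PBM Analysis Suite. Scale: above 0.35 generally sequence-specific binding.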

Row | Sequence | PBM E-score
1 | CTCGATCC | -0.0316
2 | CCCCCACC | -0.378
3 | CTTGTTGA | 0.124
4 | ACAAAGAA | 0.178
5 | CGCTTAGC | -0.239
6 | CGCCACTA | -0.111
7 | TATGACCA | 0.288
8 | ATCCTTTG | 0.161
9 | ACCCTCGA | 0.143
10 | TAGCCCTA | -0.0869
11 | AAAGTGTG | 0.071
12 | ACCCTGGC | 0.183
13 | ACGATCGT | 0.0702
14 | GCACCAAC | -0.00297
15 | ACTACCCC | 0.215
16 | ACCCTTGG | 0.365
17 | TAAACCGA | -0.0627
18 | AGAGTAAC | 0.108
19 | TATCGACA | 0.0537
20 | ATTGCGAA | -0.0714
21 | GACCCTTA | 0.376
22 | GCGTACCA | 0.0288

Row | Sequence | PBM E-score
23 | CTGGTGAC | -0.0173
24 | GATACCCC | 0.37
25 | GAGGTTGC | 0.238
26 | ATAACCGG | 0.387
27 | TCGACTCA | -0.0722
28 | CTTAGAGC | 0.0313
29 | GAGGTTGA | -0.00385
30 | CAGGTTAA | 0.325
31 | GCGTAAGC | -0.239
32 | AACGCTGG | -0.174
33 | CTGTTACC | 0.248
34 | GCGGTACC | 0.418
35 | CGAGAAAC | 0.0891
36 | AGGGTTGC | 0.46
37 | ACCCTTGA | 0.383
38 | GAAGGGTA | 0.421
39 | ACCTTGGC | 0.106
40 | AGAGAAAC | -0.0339
41 | CCTCTAAG | 0.139
42 | ACTACCCA | 0.291
43 | GCGCTATA | -0.105
44 | CTCGCTTA | -0.0929

Row | Sequence | PBM E-score
45 | AGCCCAAC | -0.0986
46 | CCGTCCCA | -0.0821
47 | AGGAACCA | 0.0162
48 | ACATACCT | 0.118
49 | ATCGGTTC | 0.0913
50 | CGAATCGA | 0.00445
51 | CTGCGCAG | -0.325
52 | CAAATAAC | 0.322
53 | GAAACATC | -0.0445
54 | AACCCTAA | 0.452
55 | GCTATGAA | -0.0097
56 | CCCCTTCA | -0.105
57 | AGCCTACT | -0.212
58 | GCTTAACC | 0.327
59 | CATTAACG | 0.0999
60 | ACCTCTCT | 0.0304
61 | GAATGACA | -0.0394
62 | GATAGAGC | -0.0954
63 | TGGGTCAA | 0.0925
64 | AAGGGAAC | 0.0495
65 | GGGGGGAA | -0.411
66 | ACCCACAC | 0.225

Row | Sequence | PBM E-score
67 | CAGGTACG | 0.0402
68 | ACATTTGC | -0.00108
69 | ATAACCTA | 0.458
70 | ACCCTTTC | 0.298
71 | GCTAACCC | 0.32
72 | ATCCTAAG | -0.00974
73 | ACCCTCAT | 0.267
74 | AGCTTGGG | -0.06
75 | TGCATCAA | 0.122
76 | GGCGTACC | 0.0458
77 | GCGACACC | 0.0184
78 | CTGGTAAC | 0.255
79 | AACCGCAG | 0.126
80 | CAGGTGTC | -0.0194
81 | AAGGTAAT | 0.322
82 | AGATAGGG | -0.0822
83 | ACTGAATA | -0.0283
84 | ACATCTGG | 0.0376
85 | CGCTACCC | 0.302
86 | AAGTTACG | 0.17
87 | GTAGGGAC | -0.0704
88 | CAATAACC | 0.468
